Shown are actives, neighbours in structure and some others; about 7.9% of the full set was active somewhere.
MCF10A rerep: A quantitative high throughput screen for small molecules that induce DNA re-replication in MCF 10a normal breast cells; MCF 10A DNA re-replication, Hoechst nuclear intensity, 48 h; Potency, µM (series often up to 46.1 µM), without a hit: top-dose activity, positive = re-replication, usual class: activators; 350,000 compounds, 2.9% hits; AID 624296, 2012; also: % of control where 0% means no effect; nearly all actives have a fitted effect of over 50% in size
KB-3-1 cytotox: qHTS assay for MDR1-selective chemotherapeutics: Primary screen using the parental adenocarcinoma cell KB-3-1 | KB-3-1 viability, CellTiter-Glo ATP luminescence, 72 h | Potency, µM (top dose mostly 46.1 µM), actives largely listed as cytotoxic | 400,000 compounds, 1.4% hits | AID 1347075, 2019; also: % is scaled to controls: 0 for no effect and ±100 for the full control effect; nearly all actives have a fitted effect of over 60% in size
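Viability of parental KB-3-1 cells, measured by CellTiter-Glo luminescence, followed a 72 h incubation at 37 °C with pinned compounds in phenol-red-free DMEM containing 10% FBS.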
HT1080 IDH1KD tx: qHTS for induction of synthetic lethality in tumor cells producing 2HG: qHTS for the HT-1080-IDH1KD cell line. HT-1080 IDH1 knockdown viability, ATP luminescence, 48 h. Potency, µM (titrated, usually from 46.1 µM), for inactives: top-dose activity, negative = toxicity, hits mostly cytotoxic. 360,000 compounds, 2% hits. AID 686971, 2013;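 also: 0% = DMSO wells and -100% = cell-free medium wells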
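Knockdown cells (IDH1KD HT-1080) received compounds 2 h after plating at 750 cells/well and were kept 48 h at 37 °C in 5% FBS RPMI. A CellTiter-Glo luminescence read gave % activity for curve fitting.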
SW480 rerep: A quantitative high throughput screen for small molecules that induce DNA re-replication in SW480 colon adenocarcinoma cells; SW480 DNA re-replication, Hoechst DNA content imaging, 48 h; Potency, µM (doses to about 46.1 µM), inactives show at the highest dose re-replication activation, usual class: activators; 340,000 compounds, 1.8% hits; also: % of control where 0% means no effect; nearly all actives have a fitted effect of over 55% in size
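Treated cells incubate 48 hr (37 C, 5% CO2), are stained 40 min with Hoechst, and nuclear fluorescence is enumerated; a rise in nuclei with high DNA signal marks re-replication.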
HT1080-NT tox: qHTS for induction of synthetic lethality in tumor cells producing 2HG: qHTS for the HT-1080-NT fibrosarcoma cell line | AID 686970, 2013 | 360,000 compounds, 1.6% hits | Potency, µM (titrated, usually from 46.1 µM), without a hit: at the top dose activity, negative = less viability, usual class: cytotoxic | HT-1080-NT fibrosarcoma viability, CellTiter-Glo ATP luminescence, 48 h;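 also: NT is the 2HG producing partner of a matched IDH1 knockdown line; 0% = DMSO-treated cells and -100% = media-only wells without cells; nearly all actives have a fitted effect of over 55% in size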
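A 48-hour cytotoxicity screen used HT-1080-NT cells plated 2 hours before compound delivery. ATP-based CellTiter-Glo luminescence measured viability, normalized to DMSO and no-cell controls.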
KB-V1 cytotox: qHTS assay for MDR1-selective chemotherapeutics: Primary screen using the drug-selected MDR subline cells KB-V1; KB-V1 MDR cells viability, CellTiter-Glo, 72 h; Potency, µM (highest dose often 46.1 µM), actives largely listed as cytotoxic; 400,000 compounds, 3.4% hits; also: % is scaled to controls: 0 for no effect and ±100 for the full control effect; nearly all actives have a fitted effect of over 60% in size
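qHTS viability screen in drug-selected KB-V1 MDR cells: 72 h compound treatment at 37 degrees C, ATP luminescence end point.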
The depositor's hits bear a star; i = inactive; ? = inconclusive; / = not tested or not shown; ! = repeats disagree; [ ] = another dose, or the depositor's remark. Calls follow the shape of the dose curve; as a rule, active = well fitted curve in the direction sought with a large enough effect; inconclusive = small, poorly fitted or top-dose-only effect, or another doubt; inactive = no such curve, though single readings can be large; an effect the other way counts as inactive or inconclusive. Potency is read from the fitted curve at half-maximal effect.

SMILES	MCF10A rerep	KB-3-1 cytotox	HT1080 IDH1KD tx	SW480 rerep	HT1080-NT tox	KB-V1 cytotox
Cc1cccc(C(=O)NN2C(=O)C3C(c4ccccc4)C=CC(c4ccccc4)C3C2=O)c1 (stereo unspecified)	21.1%	i	-7.2%	9.3%	-3.6%	i
C[C@H](NC(=O)c1ccc(Br)cc1)C(=O)NCc1ccc(S(N)(=O)=O)cc1	0.9%	i	9.8%	7.2%	5.2%	i
COC(=O)CSc1nnc(-c2ccoc2C)n1-c1ccc(C)cc1	-10.7%	i	6.1%	6.7%[9.22 µM]	5.0%	i
COc1ccccc1Cc1c(-c2cccc(Cl)c2)nc2ccc(Br)cn12	/	i	-5.2%	/	-2.0%	i
CCn1ncc(C2=NOC(C(=O)Nc3cnn(C45CC6CC(CC(C6)C4)C5)c3)C2)c1C (stereo unspecified)	-7.7%	?	?	17.8%	?	3.26µM*
COc1ccc(C(OCC(O)CNCCc2ccccc2)c2ccc(OC)cc2)cc1 (stereo unspecified)	22.7%	?	23.1µM*	?	23.1µM*	16.4µM*
CCOc1ccc(NC(=O)Cn2c(=O)n(CCCS(=O)(=O)C3CCCCC3)c(=O)c3ccccc32)cc1	/	i	/	/	/	i
O=c1[nH]c2ccccc2c(O)c1Cc1ccccc1	-2.2%	i	3.1%	-2.7%	-1.0%	i
Cc1ccc(OCC(=O)Nc2ccc(O)c(-c3nc4ccccc4o3)c2)cc1	16.4µM*	?	?	-5.6%	?	?
CC1CCN(CCCNC(=O)c2cc3c(s2)-c2ccccc2OC3)CC1	5.8µM*	23.1µM*	?	84.1%	23.1µM*	i
COc1ccc(-c2nnn(CC(=O)N(C3CCCCC3)C(C)C(=O)NC3CCCC3)n2)cc1OC (stereo unspecified)	8.8%	i	0.5%	-15.3%	6.6%	2.59µM*
COc1cc2[nH]c(=O)n(CCCCCC(=O)NC3CCCC3)c(=O)c2cc1OC	-3.1%	i	-13.5%	-5.0%	-7.6%	i
COc1ccc(CNC(=O)Nc2nc(C(N)Cc3ccc(F)cc3)cs2)cc1 (stereo unspecified)	/	?	13µM*	/	?	i
CC(C)(C)c1ccc(NC(=S)NCc2cccs2)cc1	?	i	?	-2.2%[9.22 µM]	?	i
CCCn1c(=N)c(S(=O)(=O)c2ccc(F)cc2)cc2c(=O)n3cccc(C)c3nc21	5.17µM*	i	4.8%	?	19.8%	i
CN(C1CCCCC1)C(CNS(=O)(=O)c1ccccc1)c1ccccc1 (stereo unspecified)	-1.3%	i	1.5%	-17.9%	3.7%	i
CCCCn1c(=N)n(CC(O)COc2ccc(C)cc2)c2ccccc21 (stereo unspecified)	5.2%	17.8µM*	11.2µM*	22.5%	?	?
O=C(NCc1ccco1)c1ccc(OC2CCN(Cc3ccccn3)CC2)cc1	/	i	-1.7%	/	4.2%	i
COc1ccc(C2OC(=O)CC2C(=O)N2CCN(c3cc(Cl)ccc3C)CC2)cc1OC (stereo unspecified)	-1.4%	i	4.1%	-0.1%	0.2%	i
Cc1nnc2sc(-c3ccncc3)nn12	5.1%	i	3.4%	-1.2%	-0.1%	i
CCCn1c2ccccc2c2cnn(CC(=O)N3CCOCC3)c(=O)c21	-9.1%	i	-2.9%	9.3%	-0.1%	i
O=C(NCc1ccco1)c1cc2sccc2n1Cc1ccccc1	-4.2%	i	?	14.8%	?	16.4µM*
O=C1C2=C(NC(=S)NC2c2ccc(Cl)cc2)NC(c2ccc(Cl)cc2)N1c1ccc(Cl)cc1 (stereo unspecified)	?	16.4µM*	?	?	?	?
O=C(N/N=C/c1ccccn1)c1cc(-c2ccc3ccccc3c2)n[nH]1	?	i	16.4µM*	?	?	i
CC(/C=C1\SC(=S)N(NC(=O)c2cccc(O)c2)C1=O)=C\c1ccccc1	11.6µM*	i	-1.8%	-4.8%	-8.6%	?
SMILES	MCF10A rerep	KB-3-1 cytotox	HT1080 IDH1KD tx	SW480 rerep	HT1080-NT tox	KB-V1 cytotox
O=C(O)c1ccccc1C(=O)N1CCN(Cc2ccc3c(c2)OCO3)CC1	7.0%	i	18.5%	3.0%	18.3%	i
Cc1cc2ccccc2nc1-c1ccccc1F	0.6%	i	9.6%	-4.4%	10.9%	i
COc1cc(C(=O)OCCCN=C2NS(=O)(=O)c3ccccc32)cc(OC)c1OC	-3.5%	i	7.9%	-20.7%	25.4%	?
Cc1c(C(=O)OCC2CCCO2)[nH]c2c1C(=O)CC(c1ccc(N(C)C)cc1)C2 (stereo unspecified)	15.2%	?	-9.7%	22.8%	-10.2%	20.6µM*
O=[N+]([O-])c1ccc(NN=Cc2cccc3ccccc23)nc1	?	?	23.8%	3.26µM*	2.1%	i
CCCSc1ccc2nc(-c3ccccc3)cn2c1	?	18.4µM*	11.6µM*	/	11.6µM*	20.6µM*
COc1ccc(C(=O)OCc2ccccc2F)cc1S(=O)(=O)N1CCCC1	4.5%	i	10.5%	-3.7%	0.8%	16.4µM*
CCCNC(=O)C1CN(C(=O)c2nn(Cc3ccccc3)c(=O)c3ccccc23)c2ccccc2O1 (stereo unspecified)	25.3%	/	1.7%	8.0%	-10.9%	/
COC(=O)[C@@]12C[C@@H](CC(=O)N3CCCC3)C(=O)N(Cc3cccc4ccccc34)C1=CCC(C)(C)C2	/	?	-27.4%	/	?	13µM*
Cc1ccc(Cn2c(C)c(C(=O)NCC(C)C)sc2=O)cc1	/	i	-0.9%	/	3.2%	13µM*
O=C(COc1ccc(Br)cc1Br)NC1CCS(=O)(=O)C1 (stereo unspecified)	10.4%	i	-3.1%	-89.6%	-11.5%	i
C/C(=N\NC(=O)CC#N)c1cc2ccc(O)cc2oc1=O	9.2µM*	i	4.0%	20.6µM*	9.0%	i
Cc1ccc(S(=O)(=O)Nc2cc3c4c(c2)CCC(=O)N4CCC3)cc1	9.2µM*	i	-3.8%	-74.9%	-14.5%	i
CCCCCOC(=O)Cn1c(N2CCCCCC2)nc2c1c(=O)[nH]c(=O)n2C	-8.3%	i	-6.4%	-0.9%	-0.6%	i
COc1ccc(-c2cc(C(=O)Nc3cc(C)nn3-c3ccccc3)no2)cc1	3.9%	i	-7.9%	4.8%	2.5%	i
CC(CN1CCN(CCOCCO)CC1)CN1c2ccccc2Sc2ccc(Cl)cc21 (stereo unspecified)	/	?	?	/	23.1µM*	i

Source: PubChem BioAssay
